Compounds without any hit were thinned out: in the full panel of roughly 83,000, 20% have a hit.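 Cell lines were cultured in 96-well plates, exposed to a single compound concentration, and assessed for percent growth 48 hours later.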 Values without a mark were called inactive. Calls of active or inactive are those of the source.

In the test the test system is HT29 colon. Put plainly: NCI-60 one-dose screen, 48 h (100 = growth as untreated, 0 = no growth, -100 = all killed). Particulars: 10 µM. As to the method: Growth inhibition of the HT29 human tumor cell line is measured as a screen for anti-cancer activity. Cells are grown in 96 well plates and exposed to the test compound for 48 hours. Compounds are tested at a single concentration, which is 10^-5 M for most compounds. The reported endpoint is percent growth (GI% or GIPRCNT), where numbers from 0 - 100% represent growth inhibition, and numbers from -100% - 0 represent cell death. For example, a value of 40 represents 60% growth inhibition. A value of 0 means no net growth occurred over the course of the experiment. A value of -40 indicates 40% of cells at the beginning of the experiment died by the end of the experiment. A value of -100 means all cells are dead at the end of the experiment.
NCI-60 Human Tumor Cell Lines Screen was performed using the standard one-dose NCI protocol, which is described in more detail at https://dtp.cancer.gov/discovery_development/nci-60/default.htm.
Compounds with GIPRCNT values below 10 were considered active. Activity score was based on GIPRCNT using the following formula: […]
Score is 0 for GIPRCNT values of 100 or above, 50 for GIPRCNT values of 0, and 100 for GIPRCNT values of -100.
In the case of `Cc1cc(Nc2cccc(F)c2)nc(NCc2ccccc2)n1`, the growth was 22.8%.

For `Cc1cc(=O)oc2cc(OCc3cn(CC(O)CO)nn3)ccc12` (stereo not given), the growth was 115%.

On to `C=CCOc1ccc2c(c1)CC=C1[C@@H]2CC[C@]2(C)C(=O)/C(=N/O)C[C@@H]12`, for which the growth was 26.8%.

`COc1cc(C(c2c[nH]c3ccccc23)N2CCCC2)ccc1OCc1ccccc1` (stereo not given): the growth is 78.5%.

Turning to `CCC(O)c1ccc(Br)cc1NC(=O)c1cccc(Cl)c1` (stereo not given), the growth was 83.7%.

In the case of `Cc1ccc(-n2c(-c3cc4c([nH]c5ccccc54)c(-c4cccc(O)c4)n3)n[nH]c2=S)cc1`, the growth is -44% (active).

With `N#C/C(=C\N1C(=O)/C(=C/c2cccc([N+](=O)[O-])c2)SC1=S)c1nc2ccccc2s1`, the growth was 90.6%.

Take `CC(C)C[C@H](NC(=O)Cn1ccc(Nc2ccccc2)cc1=O)B(O)O`: the growth is 1.28% (active).

Regarding `CCSc1nc2c([nH]1)c(=O)n(C)c(=S)n2C`, the growth is 109%.

Take `O=c1[nH]c(=O)n(C2C[C@@H](O)[C@@H](CO)O2)cc1F` (stereo not given in full): the growth is 27.2%.

Turning to `CC(=O)Oc1c(C)c(C)c2c(c1C)CCC(C)(CC(=O)OCCCCCCCCCCC[P+](c1ccccc1)(c1ccccc1)c1ccccc1)O2` (stereo not given), the growth is -53.9% (active).

Turning to `CC(=O)Nc1nc(C)c(C(=O)NNC=O)s1`, the growth is 99.8%.

In the case of `COc1ccc(/C=C2\CCC3C(CCCC34OCCO4)C2=O)cc1` (stereo not given), the growth was 80.1%.

Turning to `CCOC(=O)c1c(O)c2cc(-c3ccccc3)nc(OCC)c2c(=O)n1C`, the growth was 107%.

Regarding `Cc1c(C(=O)N[C@H](CO)Cc2ccccc2)[nH]c2ccc(Cl)cc2c1=O`, the growth is 90.1%.

As for `COc1cc2ccnc(C=O)c2cc1OC`, the growth was 20.9%.

`COc1ccc(-c2nc(SCC(=O)c3ccc(Br)cc3)[nH]c(=O)c2C#N)cc1`: the growth was 101%.

With `Cn1c(N)c(N=Cc2ccccc2)c(=O)n(C)c1=O`, the growth was 101%.

For `COc1cc(C2c3cc4c(cc3C(O)C(CO)C2CO)OCO4)cc(OC)c1OC` (stereo not given), the growth was 5.41% (active).

In the case of `CCOc1nc(-c2ccccc2)cc2c(O)c(C(=O)NC(C)C)[nH]c(=O)c12`, the growth is 125%.

As to `Cc1cccc2c1O/C(=C\c1ncc([N+](=O)[O-])n1C)C2=O`, the growth was -21% (active).

Turning to `N#CCC1CCCC1`, the growth was 105%.

For `COc1ccc2nc(-c3ccccc3)cc(C(C)=O)c2c1`, the growth is 93.6%.

For `COc1cc(C(=O)n2nc(N)c3c(C)cc(C)nc32)cc(OC)c1OC`, the growth is 24%.

For `COc1ccc(/C(CS(=O)(=O)c2ccccc2)=N\O)cc1`, the growth is 106%.

On to `COc1ccc2oc(=O)cc(C(c3ccc[nH]3)c3ccc[nH]3)c2c1`, for which the growth is -10.5% (active).

For the compound `O=S(=O)(NCCO)c1ccc(OCCOc2ccc(S(=O)(=O)NCCO)cc2)cc1`, the growth is 100%.

For the compound `N=C(N)c1ccc(-c2ccc(-c3ccccc3)s2)s1`, the growth is -70.1% (active).

Regarding `COc1cc(CSc2nc3ccc(C)cc3c(=O)n2Cc2ccccc2)cc(OC)c1OC`, the growth was 10.5%.

As for `COc1cc(C)c2sc3ccccc3c(=O)c2c1NCCN(C)C`, the growth was 16.3%.

On to `CCCN(CCC)CCCNC(=O)c1cc2c(-c3ccc(OC)c(OC)c3)nn(C)c2s1`, for which the growth is 56.5%.

Take `Oc1ccc(Cn2cc3c(c2-c2ccccc2)CCc2cnoc2-3)cc1`: the growth was 94%.

Regarding `COc1ccc(Cn2cc3c(c2-c2cc(OC)c(OC)c(OC)c2)CCc2cnoc2-3)cc1N`, the growth is 8.78% (active).

Consider `COc1cc(Cn2c(-c3ccccc3)c(Cl)c3c2-c2oncc2CC3)cc(OC)c1`, for which the growth is 56.1%.

Consider `COc1ccc(-c2cc(=O)n(-c3nc4ccccc4[nH]3)[nH]2)cc1OC`, for which the growth was 109%.

As for `CC(=O)/C(=C\c1ccc(Cl)cc1)c1ccccc1`, the growth is 2.71% (active).

Turning to `Nc1cc2c(cc1Cl)-c1ccc(Cl)cc1C2=O`, the growth is 97.5%.

Regarding `COc1ccc(-c2oncc2-c2cc(OC)c3c(c2)OCO3)cc1`, the growth was 6.55% (active).

`Cc1ccc(-c2cc(C(=O)Nc3ccc(S(=O)(=O)N4CCCCC4)cc3)[nH]n2)c(O)c1`: the growth is 2.87% (active).

As to `COc1cc(C2CC(=O)Nc3c2c(C)nn3-c2nc3ccccc3[nH]2)cc(OC)c1O` (stereo not given), the growth is 57.9%.

These data come from PubChem BioAssay (NCI).
